# In the supplement of paper PMC8728848:
# About 410 targets per protein were measured; listed, in parts, are those with the strongest signals and a random draw of the rest.
# Key:
# Experiment in all cases: glycan array binding signal (z-score within array); higher = stronger binding
# Conditions in all cases: glycan notation: IUPAC condensed, linker removed
# [1] = test system: GlcNAc(b1-3)[GlcNAc(b1-6)]Gal(b1-4)GlcNAc
# In short: (§1)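 The binding signal is a Z-score computed within each array and averaged over linkers. Arrays of the same protein sequence at different concentrations or buffers were also averaged together. Data originate from 3228 arrays in the Consortium for Functional Glycomics database, kept only where the protein sequence was available.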
# GlcNAc(b1-6)GalNAc = test system: GlcNAc(b1-6)GalNAc
# In short: as §1
# [2] = test system: GlcNAc(b1-3)[GlcNAc(b1-6)]GalNAc
# In short: as §1
# [3] = test system: GlcNAc(b1-4)GlcNAc(b1-4)GlcNAc(b1-4)GlcNAc(b1-4)GlcNAc
# In short: as §1
# Man(a1-2)Man(a1-3)Man = test system: Man(a1-2)Man(a1-3)Man
# In short: as §1
# [4] = test system: Man(a1-2)Man(a1-2)Man(a1-3)Man
# In short: as §1
# [5] = test system: Man(a1-2)Man(a1-2)Man(a1-6)[Man(a1-3)]Man
# In short: as §1
# [6] = test system: Man(a1-2)Man(a1-3)[Man(a1-2)Man(a1-6)]Man(a1-6)[Man(a1-2)Man(a1-2)Man(a1-3)]Man(b1-4)GlcNAc(b1-4)GlcNAc
# In short: as §1
# [7] = test system: Man(a1-2)Man(a1-3)[Man(a1-2)Man(a1-6)]Man(a1-6)[Man(a1-2)Man(a1-2)Man(a1-3)]Man
# In short: as §1
# [8] = test system: Man(a1-2)Man(a1-3)[Man(a1-2)Man(a1-6)]Man
# In short: as §1
# [9] = test system: Man(a1-2)Man(a1-3)[Man(a1-6)]Man(a1-6)[Man(a1-2)Man(a1-3)]Man(b1-4)GlcNAc(b1-4)GlcNAc
# In short: as §1
# [10] = test system: Man(a1-2)Man(a1-6)[Man(a1-3)]Man(a1-6)[Man(a1-2)Man(a1-2)Man(a1-3)]Man(b1-4)GlcNAc(b1-4)GlcNAc
# In short: as §1
# [11] = test system: Man(a1-2)Man(a1-6)[Man(a1-3)]Man(a1-6)[Man(a1-2)Man(a1-2)Man(a1-3)]Man
# In short: as §1
# GlcNAc(b1-3)Gal(b1-4)Glc = test system: GlcNAc(b1-3)Gal(b1-4)Glc
# In short: as §1
# GlcNAc(b1-3)GalNAc = test system: GlcNAc(b1-3)GalNAc
# In short: as §1
# GlcNAc(b1-4)GlcNAc = test system: GlcNAc(b1-4)GlcNAc
# In short: as §1
# [12] = test system: GlcNAc(b1-3)Gal(b1-4)GlcNAc
# In short: as §1
# Kdn(a2-3)Gal(b1-3)GlcNAc = test system: Kdn(a2-3)Gal(b1-3)GlcNAc
# In short: as §1
# [13] = test system: GlcNAc(b1-4)Gal(b1-4)GlcNAc
# In short: as §1
# Kdn(a2-3)Gal(b1-4)GlcNAc = test system: Kdn(a2-3)Gal(b1-4)GlcNAc
# In short: as §1
substance,measurement,setting,value
"GspB (Streptococcus gordonii), Q939N5",glycan array binding signal (z-score),[1],-0.418
same,glycan array binding signal (z-score),GlcNAc(b1-6)GalNAc,-0.73
"BambL (Burhholderia ambifaria), Q0B4G1",glycan array binding signal (z-score),[2],-0.313
same,glycan array binding signal (z-score),[3],-0.314
same,glycan array binding signal (z-score),Man(a1-2)Man(a1-3)Man,-0.316
Actinohivin (Actinomycete K97),glycan array binding signal (z-score),[4],3.74
same,glycan array binding signal (z-score),[5],16.1
same,glycan array binding signal (z-score),Man(a1-2)Man(a1-3)Man,1.82
same,glycan array binding signal (z-score),[6],3.83
same,glycan array binding signal (z-score),[7],12.4
same,glycan array binding signal (z-score),[8],1.78
same,glycan array binding signal (z-score),[9],3.51
same,glycan array binding signal (z-score),[10],6.4
same,glycan array binding signal (z-score),[11],8.54
"Wza (Escherichia coli), P0A930",glycan array binding signal (z-score),[1],3.12
same,glycan array binding signal (z-score),[4],2.8
Epa22,glycan array binding signal (z-score),GlcNAc(b1-3)Gal(b1-4)Glc,-0.695
same,glycan array binding signal (z-score),GlcNAc(b1-3)GalNAc,-0.435
"SpGH101 (Streptococcus pneumoniae), Q8DR60",glycan array binding signal (z-score),GlcNAc(b1-4)GlcNAc,-0.14
same,glycan array binding signal (z-score),Man(a1-2)Man(a1-3)Man,-0.182
same,glycan array binding signal (z-score),[6],-0.2
AgI/IIC123-GFP (Streptococcus mutans),glycan array binding signal (z-score),[12],-0.479
same,glycan array binding signal (z-score),Kdn(a2-3)Gal(b1-3)GlcNAc,-0.106
same,glycan array binding signal (z-score),[4],-0.465
same,glycan array binding signal (z-score),[8],0.368
LcI (Legionella pneumophila),glycan array binding signal (z-score),[13],4
same,glycan array binding signal (z-score),[8],-0.584
"SiiE (Salmonella typhimurium), A0A0H3NVH0",glycan array binding signal (z-score),Kdn(a2-3)Gal(b1-4)GlcNAc,2.58
same,glycan array binding signal (z-score),[10],-0.297
